Sampled rows, rich in hits. Any-hit rate of the full collection: about 21%.
Cycloheximide cs: counter-screen hit for Shiga toxin inhibitors, cycloheximide. 12% of 300,000 active. max response, %. cell reporter, cycloheximide protein synthesis inhibition counterscreen. AID 2314; in the data active = max response mostly above about 13%, no sharp cut-off; inactive = mostly below about 14%; also: read at 38.3 µM for the half of the compounds with a filed dose; 0% is about no effect
Pf growth 96h: P. falciparum growth inhibition at 96 hour, primary screen for plastid delayed-death inhibitors; P. falciparum luciferase reporter growth, 96 h; Potency, µM (titrated, usually from 28.7 µM), inactives show at the highest dose activity change, negative = inhibition, usual class: inhibitors; 6.9% of 320,000 active; also: potency is read from the fitted curve at half-maximal effect; % is scaled to controls: 0 for no effect and ±100 for the full control effect
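Cell-based qHTS: luciferase-tagged P. falciparum in erythrocytes (2% hematocrit, 0.05% parasitemia final) incubated with compounds for 96 hours, 37 C, 5% CO2; luciferase detection reagent then added and luminescence measured.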
Pf growth 48h: inhibits P. falciparum growth in the first generation, 48 h; Potency, µM (top dose mostly 28.7 µM), inactives show top-dose activity change, negative = inhibition, most hits filed as inhibitors; P. falciparum luciferase growth in erythrocytes, 48 h; 5.9% of 310,000 active; also: potency is read from the fitted curve at half-maximal effect; % is scaled to controls: 0 for no effect and ±100 for the full control effect
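A one-generation exposure of luciferase-tagged malaria parasites in RPMI 1640/Albumax erythrocyte culture, 37 C and 5% CO2. Inhibition is inferred from decreased luminescence after adding detection reagent.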
Shiga inhibitor: blocks Shiga toxin action in Vero cells; Vero cells, Shiga toxin protein synthesis inhibition reporter; inhibition, % at 38.7 µM; 9.2% of 290,000 active; AID 2315; in the data active = inhibition mostly above about 28%, no sharp cut-off; inactive = mostly below about 43%; also: 0% is about no effect
NS1 inh: blocks influenza NS1 protein function | AID 2326 | 0.4% of 270,000 active | Potency, µM (top dose mostly 46.1 µM), for the others: at the highest dose activity, positive = more growth; calls by dose curve; also: potency is read from the fitted curve at half-maximal effect; actives are rising curves; nearly all actives have a fitted effect of over 50% in size
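In this qHTS, NS1 from influenza A is expressed in budding yeast, where it slows growth. Cells are switched from glucose to 2% galactose medium (pH 6.0, -URA), treated with compound, and growth recovery is read at OD600.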
FBPA Giardia inh: Giardia lamblia aldolase inhibition; A8B2U2; purified Giardia FBPA; Potency, µM (doses to about 59.6 µM), for inactives: top-dose activity, negative = inhibition, most hits filed as inhibitors; 0.71% of 290,000 active; also: potency is read from the fitted curve at half-maximal effect; % is scaled to controls: 0 for no effect and ±100 for the full control effect; nearly all actives have a fitted effect of over 55% in size
Target sequence (A8B2U2 whole entry, looked up): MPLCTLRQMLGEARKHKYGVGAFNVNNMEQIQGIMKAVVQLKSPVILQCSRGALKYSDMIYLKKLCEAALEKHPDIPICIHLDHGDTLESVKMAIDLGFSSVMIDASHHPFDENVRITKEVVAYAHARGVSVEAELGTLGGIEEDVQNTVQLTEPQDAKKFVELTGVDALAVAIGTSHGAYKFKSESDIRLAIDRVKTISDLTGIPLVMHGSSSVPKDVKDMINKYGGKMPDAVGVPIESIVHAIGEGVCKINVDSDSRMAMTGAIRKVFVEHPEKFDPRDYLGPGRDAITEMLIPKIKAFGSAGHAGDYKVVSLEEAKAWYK
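Giardia FBPA (40 nM reagent) was preincubated 10 min at RT with compound (up to 57.5 uM final), then substrate plus GAPDH/TPI/NAD/arsenate coupling system with diaphorase/resazurin was added; resorufin fluorescence (525/598 nm) was read after 20 min.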
An asterisk follows results filed as active; u = inconclusive; x = no result given. Unless noted, calls follow the shape of the dose curve; as a rule, active = well fitted curve in the direction sought with a large enough effect; inconclusive = small, poorly fitted or top-dose-only effect, or another doubt; inactive = no such curve, though single readings can be large; an effect the other way counts as inactive or inconclusive.

SMILES | Cycloheximide cs | Pf growth 96h | Pf growth 48h | Shiga inhibitor | NS1 inh | FBPA Giardia inh
Cc1cc(/C=C2\SC(=S)NC2=O)cc(C)c1O | 15.5* | 7.3% | 14.7% | 36.8 | 6.5% | 17.4%
COc1cc(/C=C/c2ccc3cccc(O)c3n2)cc(Br)c1OC | 78.3* | u | u | 163.7* | 13.2% | 14.2%
Cc1cc(C)c2cc3c(N)c(C(=O)N4CCc5ccccc5C4)sc3nc2c1 | -1.3 | u | u | 5.9 | 10.0% | 1.6%
CCc1nc2ccccc2n1CC(C)C(=O)O (stereo not given) | -1.6 | u | -16.0% | 12.7 | 2.2% | -13.6%
COc1ccc(/C=N/NC(=O)c2cccc(NC(=O)c3ccccc3Cl)c2)cc1 | 49.5* | 3.6% | -31.1% | 40.5 | 18.3% | -3.7%
COC(=O)C1=C(c2ccc(OC(F)(F)F)cc2)C[C@@H]2CC[C@H]1N2C(=O)NCc1cc(C)oc1C(F)(F)F | x | 8.28µM* | 11.7µM* | x | x | x
NNc1nc2c(-c3ccc(F)cc3)nnn2c2ccccc12 | 50.7* | 34.2% | -88.9% | 129.9* | x | u
Cc1cccc(C(=O)OCC(=O)N2CCCC2=O)c1O | x | u | -12.9% | x | x | x
Cc1cc(C)n(-c2nc3ccccc3nc2N2CCC(C)CC2)n1 | 1.4 | x | 9.28µM* | 39.7 | -65.0% | 7.6%
C=CCN1CCN(C(=O)CSc2ccccc2)CC1 | 34.1* | 0.0% | 78.6% | 32.2* | -17.8% | 3.9%
O=C(N/N=C/c1ccc(F)cc1)c1cccc(NC(=O)c2ccccc2Cl)c1 | 20.5* | -5.7% | -3.3% | 36.4* | 2.9% | -0.9%
COc1ccc(NC(=O)CN(C)C(=O)c2ccc(-c3cccc(C(F)(F)F)c3)o2)cc1 | 1.2 | 0.37µM* | u | 31.5 | 14.7% | x
CCCCCCCCCCCC(=O)OCC(O)CO (stereo not given) | x | -1.9% | -3.8% | x | x | x
CC1CCN(C(=O)c2cc(-c3ccco3)on2)CC1 | 27.4* | 42.4% | 98.2% | 66.3* | -12.3% | -0.1%
CN(C)/C=N/C(=S)Nc1ccccc1 | 19.4* | 30.2% | 27.5% | 88.0 | 9.3% | -2.8%
OCCC1CN(Cc2ccc(F)cc2Cl)CCN1CCc1ccccc1 (stereo not given) | -0.4 | u | -27.5% | -6.2 | -6.5% | -0.5%
O=C(/C=C/Nc1ccccc1)C(F)(F)F | 6.4 | 8.7% | 7.1% | 4.3 | x | 1.9%
COc1ccc(S(=O)(=O)N2CCOCC2)cc1NC(=O)/C=C/c1ccccc1 | x | u | -1.3% | x | x | x
COc1ccc(C(=O)N(O)c2ccccc2)cc1 | x | x | x | x | x | -11.5%
Cn1c(SCC(=O)O)nc2sc3c(c2c1=O)CCC3 | -2.3 | u | -1.9% | -8.5 | 0.5% | 2.1%
Cc1ccc(-c2nc3ccccc3c(=O)n2-c2ccncc2)cc1 | 0.5 | u | -66.5% | -4.3 | -3.4% | 3.1%
Cc1ccc(C(=O)OCC(=O)N2CCNC2=O)c(C)c1 | x | 110.9% | 98.0% | x | x | x
COC(=O)C1=C(c2cccc3c2S(=O)(=O)c2ccccc2-3)C[C@@H]2CC[C@H]1N2C(=O)N1CCc2cc(OC)c(OC)cc2C1 | x | u | 3.7µM* | x | x | x
COc1ccc(F)c(CN2CCC(N3CCC(C(=O)N4CCOCC4)CC3)CC2)c1 | -3.5 | 22.5% | 3.1% | -5.2 | 3.3% | -4.4%
Cc1ccsc1/C=N/NC(=O)CNC(=O)c1ccco1 | 7.2 | -14.0% | 6.8% | 39.2 | x | 0.3%
COc1ccc(S(=O)(=O)N2CCCC(C(=O)NCc3ccc(F)cc3)C2)cc1 (stereo not given) | -5.8 | 1.6% | 1.4% | 13.1 | -14.8% | 3.8%
COC(=O)C1CCN(C(=O)Cc2ccc(Br)cc2)CC1 | 28.2* | 24.8% | 14.8% | 66.0* | -5.1% | 7.9%
COc1ccc(NC(=O)c2nn(C34CC5CC(CC(C5)C3)C4)cc2[N+](=O)[O-])cc1 | -2.9 | -0.7% | 4.65µM* | -21.6 | -2.0% | -4.0%
CN(C)c1ccc(NC(=O)CN2CCc3ccccc3C2)cc1 | 36.3* | 73.6% | 66.3% | 92.3* | 4.5% | -13.4%
C[C@@H]1CC[C@H](O)/C=C/C(=O)O[C@H](C)CC[C@H](O)/C=C/C(=O)O1 | -2.3 | 10.4µM* | u | -2.7 | 5.8% | -4.0%
